In PubChem BioAssay (NCATS):
Active and inactive are the calls of the source. No rule for the calls is given here.

system: HIV-1 nucleocapsid protein NCp7 (binding to TG oligonucleotide); assay: HIV Nucleocapsid (AID 346); details: HIV-1 NC / fluorescein-TGTGTGTG probe, fluorescence polarization;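 also: potency is for inhibitors that block NC binding and lower polarization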
How it was run: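 Inhibition of nucleocapsid binding to single-stranded 5'-TGTGTGTG probe (10 nM) was measured by fluorescence polarization after 1 hr at room temperature with 100 nM protein under high-salt, zinc-containing, reducing conditions.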
Potency is read from the fitted curve at half-maximal effect.

Compound | Potency
COCC(=O)N1CCC2(CC1)CN(Cc1cc(C(F)(F)F)cc(C(F)(F)F)c1)C2 | > 20 µM (inactive)
O=C(c1ccco1)N1CCC2(CCCN(Cc3ccccc3)C2)CC1 | > 20 µM (inactive)
COc1ccccc1CNc1nc(-c2cccnc2)nc2ccccc12 | > 20 µM (inactive)
CN(C)C(=O)c1ccc(-c2ccc3ncnc(Nc4ccc(F)cc4)c3c2)cc1 | > 20 µM (inactive)
COc1ccc(-n2c(=O)c(CCc3ccccc3)nc3cnc(N4CCNCC4)nc32)cc1 | > 20 µM (inactive)
COCCn1c(=O)c(CCc2ccccc2)nc2cnc(N3CCN(C)CC3)nc21 | > 20 µM (inactive)
COC(=O)N1CCC2(CCCN(c3ncccn3)C2)CC1 | > 20 µM (inactive)
COCCn1c(=O)c(-c2cccc(C#N)c2)nc2cnc(OC)nc21 | > 20 µM (inactive)
COc1ccccc1CNc1ncncc1-c1ccc(C(=O)N(C)C)cc1 | > 20 µM (inactive)
O=c1c(CCc2ccccc2)nc2cncnc2n1Cc1ccccc1 | > 20 µM (inactive)
O=c1cnc2cncnc2n1Cc1ccc(F)cc1 | > 20 µM (inactive)
O=C(c1cc(C(F)(F)F)cc(C(F)(F)F)c1)N1CCC2(CC1)CCN(c1ccccc1)CC2 | > 20 µM (inactive)
COc1cccc(Cn2c(=O)c(-c3ccc(F)cc3)nc3cnc(N4CCOCC4)nc32)c1 | > 20 µM (inactive)
COCCn1c(=O)c(C)nc2cnc(OC)nc21 | > 20 µM (inactive)
N#Cc1ccc(CN2CC[C@@]3(CCCN(C(=O)c4cccc(F)c4)C3)C2)cc1 | > 20 µM (inactive)
COc1ncc2nc(-c3ccc(F)cc3)c(=O)n(Cc3cccs3)c2n1 | > 20 µM (inactive)
CC(C)NC(=O)N1CC2(CCN(C(=O)c3ccncc3)CC2)C1 | > 20 µM (inactive)
CN1CCN(c2ncc3nc(-c4ccc(F)cc4)c(=O)n(C4CC4)c3n2)CC1 | > 20 µM (inactive)
COc1ccccc1CNc1ccnc(-c2cccnc2)n1 | > 20 µM (inactive)
COc1ccc(-c2nc3cnc(N4CCOCC4)nc3n(-c3ccccc3)c2=O)cc1 | > 20 µM (inactive)

Compound | Potency
Cc1noc(C)c1-c1cc(N(C)Cc2ccco2)ncn1 | > 20 µM (inactive)
COc1ccccc1-c1nc(NCc2cnc(C)cn2)c2ccccc2n1 | > 20 µM (inactive)
COCCn1c(=O)cnc2cnc(N(C)C)nc21 | > 20 µM (inactive)
N#Cc1cccc(NC(=O)N2CCC3(CC2)CCN(C(=O)c2ccco2)CC3)c1 | > 20 µM (inactive)
COc1ccc(Oc2ncc3nc(C)c(=O)n(C[C@H]4CCCO4)c3n2)cc1 | > 20 µM (inactive)
COc1ccccc1CNc1nc(-c2ccccc2OC)nc2ccccc12 | > 20 µM (inactive)
c1cncc(CNc2ncnc3ccc(-c4cccnc4)cc23)c1 | > 20 µM (inactive)
COc1ccc(NC(=O)N2CC3(CCN(S(=O)(=O)c4ccccc4)CC3)C2)cc1 | > 20 µM (inactive)
O=c1c(-c2ccc(Cl)cc2)nc2cnc(N3CCOCC3)nc2n1-c1ccccc1 | > 20 µM (inactive)
O=C(c1csnn1)N1CCC[C@@]2(CCN(c3cccc(-c4ccccc4)c3)C2)C1 | > 20 µM (inactive)
O=C(c1ccco1)N1CCC2(CC1)CN(Cc1cc(C(F)(F)F)cc(C(F)(F)F)c1)C2 | > 20 µM (inactive)
N#Cc1cccc(-c2cc(NCc3ccccc3)ncn2)c1 | > 20 µM (inactive)
COCC(=O)N1CCC2(CCCN(C(=O)Nc3cccc(F)c3)C2)CC1 | > 20 µM (inactive)
COc1ccc(NC(=O)N2CCCC3(CCN(C(=O)c4cccc(F)c4)CC3)C2)cc1 | > 20 µM (inactive)
CN(C)c1ccc(-c2nc(-n3ccnc3)c3ccccc3n2)cc1 | > 20 µM (inactive)
O=C(c1cccc(F)c1)N1CCC2(CCCN(Cc3nccs3)C2)CC1 | > 20 µM (inactive)
O=c1c(-c2cccc(Cl)c2)nc2cncnc2n1Cc1ccccc1 | > 20 µM (inactive)
COc1ccc(-c2nc3cnc(Oc4ccccc4)nc3n(CCC#N)c2=O)cc1 | 16.7 µM (inactive)
COc1ccc(C(=O)N2CCC[C@@]3(CCN(Cc4ccccc4OC)C3)C2)cc1 | > 20 µM (inactive)
CCNc1ncc2ncc(=O)n(C[C@H]3CCCO3)c2n1 | > 20 µM (inactive)
